Data taken from the supplement of paper PMC10849652.
The full data set covers some 7,900 targets. This sample favours those with a hit. About 0.6% of all pairs of compound and target were hits.

Tests used:
Assay in all cases: log2 fold change, soluble protein after heating vs DMSO (PISA); higher = thermal stabilisation; K562 cells, 10 uM, 30 min; active = over 0.2 and 3.5 SD of the protein, either way, in both replicates (recomputed)
[1] = compound: CC1=C(C=C(C=C1)NC(=O)C2=CC(=CC=C2)C(C)(C)C#N)NC3=CC4=C(C=C3)N=CN(C4=O)C
Summary of the method: (§1)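 Soluble protein was quantified by TMTpro 16plex LC-MS/MS after channel sums were equalised. It was obtained as the supernatant after 21,000xg for 90 min from pooled aliquots of K562 cells (2×10^6 cells/mL, 10 μM compound, 30 min) heated for 3 min across 48°C-58°C and extracted in PBS with 0.5% NP-40 at 4°C. Thermal stability values are relative to control samples and come from duplicates. They are given as log2 fold changes.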

[2] = compound: CC1=C(C=C(C=C1)NC(=O)C2=CC(=CC=C2)N(C)C)NC(=O)C3=CC=C(C=C3)O
Summary of the method: as §1

[3] = compound: CC1=CC=C(C=C1)SC2=C3C=C(SC3=CN=C2)C(=O)N
Summary of the method: as §1

[4] = compound: CC1=NC(=CC=C1)C2=C(N=C(N2)C(C)(C)C)C3=CC4=NC=CN=C4C=C3
Summary of the method: as §1

Nexturastat A = compound: CCCCN(Cc1ccc(C(=O)NO)cc1)C(=O)Nc1ccccc1 [Nexturastat A]
Summary of the method: as §1

vemurafenib = compound: CCCS(=O)(=O)Nc1ccc(F)c(C(=O)c2c[nH]c3ncc(-c4ccc(Cl)cc4)cc23)c1F [vemurafenib]
Summary of the method: as §1

[5] = compound: CCCS(=O)(=O)Nc1ccc(F)c(C(=O)c2c[nH]c3ncc(Cl)cc23)c1F
Summary of the method: as §1

[6] = compound: CCCc1cc(C)[nH]c(=O)c1CNC(=O)c1cc(-c2ccnc(N3CCN(C)CC3)c2)cc2c1cnn2C(C)C
Summary of the method: as §1

givinostat = compound: CCN(CC)Cc1ccc2cc(COC(=O)Nc3ccc(C(=O)NO)cc3)ccc2c1 [givinostat]
Summary of the method: as §1

barasertib = compound: CCN(CCCOc1ccc2c(Nc3cc(CC(=O)Nc4cccc(F)c4)[nH]n3)ncnc2c1)CCOP(=O)(O)O [barasertib]
Summary of the method: as §1

Measured: log2 fold change

CYFIP1 (UniProt Q7L576)
inactive: [1] 0.012 | [2] 0.005 | [3] 0.017 | [4] 0.035 | Nexturastat A -0.043 | vemurafenib 0.026 | [5] 0.019 | [6] 0.006 | givinostat -0.005 | barasertib 0.038

DDB1 (UniProt Q16531)
inactive: [1] -0.012 | [2] 0.011 | [3] 0.006 | [4] 0 | Nexturastat A -0.036 | vemurafenib -0.012 | [5] -0.003 | [6] -0.027 | givinostat 0 | barasertib -0.01

EXOC4 (UniProt Q96A65)
inactive: [1] -0.021 | [2] 0.029 | [3] 0.021 | [4] 0.001 | Nexturastat A 0.209 | vemurafenib -0.003 | [5] 0.098 | [6] 0.01 | givinostat 0.133 | barasertib 0.139

CTSL (UniProt P07711)
inactive: [1] -0.083 | [2] 0.014 | [3] -0.049 | [4] 0.013 | Nexturastat A 0.085 | vemurafenib -0.023 | [5] -0.05 | [6] 0.033 | givinostat 0.121 | barasertib 0.092

FAM118B (UniProt Q9BPY3)
inactive: [1] 0 | [2] 0.03 | [3] 0.037 | [4] 0.055 | Nexturastat A 0.099 | vemurafenib 0.048 | [5] 0.003 | [6] 0.044 | givinostat 0.063 | barasertib 0.093

DUS2 (UniProt Q9NX74)
Sequence of UniProt Q9NX74 (Q9NX74 whole entry, looked up): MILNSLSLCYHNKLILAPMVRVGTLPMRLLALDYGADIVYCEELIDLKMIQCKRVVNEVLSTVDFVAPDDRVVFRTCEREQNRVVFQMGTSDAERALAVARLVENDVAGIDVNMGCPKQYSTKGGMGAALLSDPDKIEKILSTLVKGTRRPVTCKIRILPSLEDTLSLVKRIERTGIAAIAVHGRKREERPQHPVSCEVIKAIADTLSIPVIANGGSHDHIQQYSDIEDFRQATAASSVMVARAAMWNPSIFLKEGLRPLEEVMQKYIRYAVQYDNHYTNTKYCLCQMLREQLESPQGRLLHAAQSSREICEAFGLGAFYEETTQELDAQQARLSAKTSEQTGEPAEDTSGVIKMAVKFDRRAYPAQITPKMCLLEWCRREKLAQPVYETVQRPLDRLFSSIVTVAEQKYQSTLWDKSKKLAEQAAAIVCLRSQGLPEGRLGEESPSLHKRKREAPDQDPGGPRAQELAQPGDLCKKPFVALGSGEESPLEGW
inactive: [1] -0.028 | [2] -0.022 | [3] -0.022 | [4] 0.04 | Nexturastat A -0.015 | vemurafenib -0.004 | [5] 0.099 | [6] 0.039 | givinostat 0.062 | barasertib -0.062

CTSZ (UniProt Q9UBR2)
inactive: [1] -0.009 | [2] -0.004 | [3] 0.025 | [4] 0.002 | Nexturastat A -0.009 | vemurafenib -0.026 | [5] -0.045 | [6] -0.017 | givinostat 0.152 | barasertib 0.027

EDEM2 (UniProt Q9BV94)
inactive: [1] -0.064 | [2] -0.001 | [3] -0.084 | [4] -0.204 | Nexturastat A 0.036 | vemurafenib -0.032 | [5] -0.149 | [6] 0.095 | givinostat 0.013 | barasertib 0.21

DMXL1 (UniProt Q9Y485)
inactive: [1] -0.075 | [2] -0.004 | [3] 0.025 | [4] 0.017 | Nexturastat A 0.044 | vemurafenib 0.008 | [5] 0.032 | [6] 0.043 | givinostat 0.076 | barasertib 0.068

DOHH (UniProt Q9BU89)
inactive: [1] 0.083 | [2] -0.069 | [3] 0.084 | [4] -0.091 | Nexturastat A -0.144 | vemurafenib 0.001 | [5] -0.059 | [6] -0.063 | givinostat -0.068 | barasertib -0.274

EHBP1L1 (UniProt Q8N3D4)
inactive: [1] 0 | [2] -0.02 | [3] -0.003 | [4] -0.043 | Nexturastat A 0.011 | vemurafenib 0.034 | [5] 0.007 | [6] 0.025 | givinostat 0.026 | barasertib 0.016

EIF4G1 isoform 8 (UniProt Q04637)
inactive: [1] -0.028 | [2] -0.011 | [3] 0.004 | [4] 0.006 | Nexturastat A 0.169 | vemurafenib 0.013 | [5] 0.028 | [6] 0.119 | givinostat 0.057 | barasertib 0.067

EVC2 (UniProt Q86UK5)
inactive: [1] -0.263 | [2] -0.146 | [3] -0.006 | [4] -0.018 | Nexturastat A 0.046 | vemurafenib -0.073 | [5] -0.054 | [6] 0.16 | givinostat 0.06 | barasertib -0.064

CTSV (UniProt O60911)
inactive: [1] 0 | [2] 0.019 | [3] 0 | [4] -0.017 | Nexturastat A -0.043 | vemurafenib -0.021 | [5] -0.006 | [6] -0.062 | givinostat 0.194 | barasertib 0.032

F5 (UniProt P12259)
Sequence of UniProt P12259 (P12259 whole entry, looked up): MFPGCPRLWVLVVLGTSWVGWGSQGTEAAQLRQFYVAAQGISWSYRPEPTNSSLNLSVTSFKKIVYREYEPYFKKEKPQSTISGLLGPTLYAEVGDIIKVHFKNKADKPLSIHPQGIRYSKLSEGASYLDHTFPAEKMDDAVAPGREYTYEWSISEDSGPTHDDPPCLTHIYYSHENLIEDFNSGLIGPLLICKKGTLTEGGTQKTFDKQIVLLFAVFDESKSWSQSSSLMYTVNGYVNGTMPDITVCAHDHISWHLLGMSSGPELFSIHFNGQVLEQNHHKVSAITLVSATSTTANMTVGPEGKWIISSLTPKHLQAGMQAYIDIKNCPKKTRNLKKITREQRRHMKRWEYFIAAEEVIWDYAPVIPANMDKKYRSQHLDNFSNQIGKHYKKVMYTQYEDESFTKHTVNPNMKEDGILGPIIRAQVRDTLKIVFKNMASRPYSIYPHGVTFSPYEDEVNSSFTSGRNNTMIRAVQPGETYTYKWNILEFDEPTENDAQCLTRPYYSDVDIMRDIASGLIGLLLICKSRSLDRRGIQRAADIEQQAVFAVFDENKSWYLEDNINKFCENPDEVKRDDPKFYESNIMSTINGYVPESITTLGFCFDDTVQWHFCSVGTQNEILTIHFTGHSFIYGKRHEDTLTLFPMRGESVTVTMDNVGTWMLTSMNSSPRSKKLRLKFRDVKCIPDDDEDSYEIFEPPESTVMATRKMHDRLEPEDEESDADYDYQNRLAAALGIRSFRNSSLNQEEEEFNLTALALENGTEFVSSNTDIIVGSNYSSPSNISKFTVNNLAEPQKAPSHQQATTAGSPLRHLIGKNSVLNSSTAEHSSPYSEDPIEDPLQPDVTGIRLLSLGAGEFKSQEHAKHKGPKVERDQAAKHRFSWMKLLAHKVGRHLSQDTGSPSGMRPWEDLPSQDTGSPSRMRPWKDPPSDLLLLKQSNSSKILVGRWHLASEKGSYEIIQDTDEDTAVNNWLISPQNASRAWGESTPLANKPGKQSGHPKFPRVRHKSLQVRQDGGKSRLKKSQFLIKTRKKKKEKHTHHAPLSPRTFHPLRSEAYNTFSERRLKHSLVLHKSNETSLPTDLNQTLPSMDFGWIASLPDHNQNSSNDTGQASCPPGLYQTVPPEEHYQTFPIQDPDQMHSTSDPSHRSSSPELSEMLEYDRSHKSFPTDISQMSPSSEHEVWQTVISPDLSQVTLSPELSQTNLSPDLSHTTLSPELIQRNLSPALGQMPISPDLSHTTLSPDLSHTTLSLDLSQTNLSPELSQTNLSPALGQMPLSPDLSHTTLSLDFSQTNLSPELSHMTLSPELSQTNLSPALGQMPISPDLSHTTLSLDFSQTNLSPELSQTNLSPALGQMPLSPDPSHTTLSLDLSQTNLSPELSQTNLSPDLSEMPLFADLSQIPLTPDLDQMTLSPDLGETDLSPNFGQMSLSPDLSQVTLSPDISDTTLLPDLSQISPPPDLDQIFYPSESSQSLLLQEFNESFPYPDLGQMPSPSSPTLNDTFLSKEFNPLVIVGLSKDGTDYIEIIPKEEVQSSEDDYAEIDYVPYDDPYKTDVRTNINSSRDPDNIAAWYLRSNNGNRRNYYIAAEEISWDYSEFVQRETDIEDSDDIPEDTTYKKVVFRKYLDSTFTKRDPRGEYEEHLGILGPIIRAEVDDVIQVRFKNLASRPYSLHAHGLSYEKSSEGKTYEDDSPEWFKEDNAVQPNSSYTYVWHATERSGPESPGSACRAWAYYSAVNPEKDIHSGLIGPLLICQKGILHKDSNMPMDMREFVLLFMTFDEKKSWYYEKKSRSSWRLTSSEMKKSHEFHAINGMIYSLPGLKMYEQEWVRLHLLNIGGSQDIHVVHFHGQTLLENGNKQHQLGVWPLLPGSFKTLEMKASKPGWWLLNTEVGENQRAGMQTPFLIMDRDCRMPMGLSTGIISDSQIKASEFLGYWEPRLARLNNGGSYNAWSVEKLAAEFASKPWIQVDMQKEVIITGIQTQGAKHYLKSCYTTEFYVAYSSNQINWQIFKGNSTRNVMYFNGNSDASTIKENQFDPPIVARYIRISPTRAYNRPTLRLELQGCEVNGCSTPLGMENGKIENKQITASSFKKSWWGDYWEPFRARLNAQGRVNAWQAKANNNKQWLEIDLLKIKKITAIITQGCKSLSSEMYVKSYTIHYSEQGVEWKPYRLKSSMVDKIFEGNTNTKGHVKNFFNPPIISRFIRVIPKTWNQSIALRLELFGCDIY
inactive: [1] 0.056 | [2] 0.036 | [3] -0.027 | [4] 0.011 | Nexturastat A -0.04 | vemurafenib 0.066 | [5] -0.016 | [6] -0.036 | givinostat -0.01 | barasertib 0.034

EXOC1 (UniProt Q9NV70)
inactive: [1] -0.026 | [2] -0.01 | [3] 0.019 | [4] 0.027 | Nexturastat A 0.115 | vemurafenib -0.023 | [5] 0.028 | [6] 0.08 | givinostat 0.07 | barasertib 0.082

ETNK1 (UniProt Q9HBU6)
inactive: [1] 0.241 | [2] -0.054 | [3] 0.022 | [4] 0.02 | Nexturastat A -0.177 | vemurafenib 0.006 | [5] 0.172 | [6] -0.076 | givinostat 0.042 | barasertib 0.005

DYRK1A isoform 2 (UniProt Q13627)
inactive: [1] -0.025 | [2] 0.061 | [3] 0.003 | [4] -0.005 | Nexturastat A -0.032 | vemurafenib -0.021 | [5] -0.024 | [6] -0.019 | givinostat 0.038 | barasertib 0.004

DPH5 isoform 5 (UniProt Q9H2P9)
Sequence of UniProt Q9H2P9 (Q9H2P9 whole entry, looked up): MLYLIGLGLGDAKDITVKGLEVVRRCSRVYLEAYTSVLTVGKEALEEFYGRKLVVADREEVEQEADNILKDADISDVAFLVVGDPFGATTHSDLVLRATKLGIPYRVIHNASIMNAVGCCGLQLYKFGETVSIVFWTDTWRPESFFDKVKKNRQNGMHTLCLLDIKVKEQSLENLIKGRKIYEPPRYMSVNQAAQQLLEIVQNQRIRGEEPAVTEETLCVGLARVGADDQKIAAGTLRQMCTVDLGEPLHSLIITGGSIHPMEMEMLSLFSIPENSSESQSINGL
inactive: [1] 0.009 | [2] -0.01 | [3] 0.046 | [4] 0.042 | Nexturastat A -0.079 | vemurafenib -0.041 | [5] 0.087 | [6] -0.045 | givinostat -0.105 | barasertib -0.006

DNAH11 (UniProt Q96DT5)
inactive: [1] -0.109 | [2] 0.064 | [3] -0.13 | [4] 0.044 | Nexturastat A -0.007 | vemurafenib 0.199 | [5] -0.15 | [6] 0.17 | givinostat 0.111 | barasertib -0.051

DCAF16 (UniProt Q9NXF7)
inactive: [1] -0.036 | [2] -0.013 | [3] 0.059 | [4] -0.015 | Nexturastat A 0.063 | vemurafenib 0.151 | [5] 0.185 | [6] 0.042 | givinostat -0.016 | barasertib 0.024

EPHX2 (UniProt P34913)
inactive: [1] 0.112 | [2] 0.129 | [3] 0.031 | [4] -0.017 | Nexturastat A 0.193 | vemurafenib -0.012 | [5] -0.025 | [6] -0.075 | givinostat -0.014 | barasertib -0.029

EXOSC10 (UniProt Q01780)
Sequence of UniProt Q01780 (Q01780 whole entry, looked up): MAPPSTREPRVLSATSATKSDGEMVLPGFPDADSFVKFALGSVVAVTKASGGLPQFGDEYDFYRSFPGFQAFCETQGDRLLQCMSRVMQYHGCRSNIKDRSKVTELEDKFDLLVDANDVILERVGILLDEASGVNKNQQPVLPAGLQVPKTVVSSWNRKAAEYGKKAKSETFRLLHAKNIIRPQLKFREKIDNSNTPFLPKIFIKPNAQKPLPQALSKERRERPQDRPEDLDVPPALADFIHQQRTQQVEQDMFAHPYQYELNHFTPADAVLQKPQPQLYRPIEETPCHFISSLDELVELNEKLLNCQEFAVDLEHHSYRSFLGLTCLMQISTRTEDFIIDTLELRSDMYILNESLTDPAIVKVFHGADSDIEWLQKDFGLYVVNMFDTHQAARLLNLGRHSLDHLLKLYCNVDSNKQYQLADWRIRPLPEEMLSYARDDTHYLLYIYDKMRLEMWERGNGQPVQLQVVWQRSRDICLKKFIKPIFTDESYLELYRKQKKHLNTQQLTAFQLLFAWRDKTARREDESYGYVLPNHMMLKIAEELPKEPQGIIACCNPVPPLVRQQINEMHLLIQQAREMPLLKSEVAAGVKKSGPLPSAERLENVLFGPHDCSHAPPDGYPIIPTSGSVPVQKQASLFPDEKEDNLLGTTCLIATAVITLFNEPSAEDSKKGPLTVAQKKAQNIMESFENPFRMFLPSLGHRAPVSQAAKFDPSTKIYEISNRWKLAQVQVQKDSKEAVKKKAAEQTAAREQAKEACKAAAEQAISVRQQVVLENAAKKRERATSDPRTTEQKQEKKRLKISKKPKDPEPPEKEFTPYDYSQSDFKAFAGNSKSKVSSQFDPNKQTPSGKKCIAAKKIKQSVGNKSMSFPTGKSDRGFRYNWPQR
inactive: [1] -0.537 | [2] 0.061 | [3] -0.07 | [4] -0.123 | vemurafenib -0.221 | [5] -0.18 | [6] -0.168 | givinostat 0.147 | barasertib 0.036
active: Nexturastat A 0.762

DPP8 (UniProt Q6V1X1)
Sequence of UniProt Q6V1X1 (Q6V1X1 whole entry, looked up): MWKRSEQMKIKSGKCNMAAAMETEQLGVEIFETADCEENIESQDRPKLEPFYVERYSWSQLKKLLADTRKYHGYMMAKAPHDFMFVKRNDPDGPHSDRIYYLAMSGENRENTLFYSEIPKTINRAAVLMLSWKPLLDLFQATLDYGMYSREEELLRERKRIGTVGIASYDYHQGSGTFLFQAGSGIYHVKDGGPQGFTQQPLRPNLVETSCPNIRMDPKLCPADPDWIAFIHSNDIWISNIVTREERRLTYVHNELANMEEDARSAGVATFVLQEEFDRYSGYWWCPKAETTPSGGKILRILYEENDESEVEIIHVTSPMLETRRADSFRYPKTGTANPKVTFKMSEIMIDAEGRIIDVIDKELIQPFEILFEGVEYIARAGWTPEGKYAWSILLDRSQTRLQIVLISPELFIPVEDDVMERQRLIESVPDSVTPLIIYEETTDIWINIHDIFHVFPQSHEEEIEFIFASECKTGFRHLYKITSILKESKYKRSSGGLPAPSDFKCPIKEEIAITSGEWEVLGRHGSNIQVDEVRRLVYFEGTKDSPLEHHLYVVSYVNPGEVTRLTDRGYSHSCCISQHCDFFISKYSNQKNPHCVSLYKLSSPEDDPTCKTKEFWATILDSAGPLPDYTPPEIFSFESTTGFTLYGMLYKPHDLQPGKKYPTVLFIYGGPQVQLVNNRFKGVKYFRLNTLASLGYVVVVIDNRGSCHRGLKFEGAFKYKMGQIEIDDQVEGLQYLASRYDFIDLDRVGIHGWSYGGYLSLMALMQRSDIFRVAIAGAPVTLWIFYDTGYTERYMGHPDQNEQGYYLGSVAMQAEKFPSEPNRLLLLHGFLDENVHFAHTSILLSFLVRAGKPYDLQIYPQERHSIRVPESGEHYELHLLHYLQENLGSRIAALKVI
inactive: [1] -0.109 | [2] -0.026 | [3] -0.031 | [4] 0.021 | Nexturastat A 0.082 | vemurafenib -0.056 | [5] -0.05 | [6] -0.176 | givinostat -0.026 | barasertib 0.014

DNAJB12 (UniProt Q9NXW2)
inactive: [1] -0.071 | [2] -0.017 | [3] -0.002 | [4] 0.017 | Nexturastat A 0.044 | vemurafenib 0.008 | [5] 0.008 | [6] -0.069 | givinostat 0.06 | barasertib -0.001

FAF2 (UniProt Q96CS3)
inactive: [1] 0.015 | [2] -0.021 | [3] 0.008 | [4] -0.016 | Nexturastat A 0.009 | vemurafenib 0.038 | [5] 0.008 | [6] -0.039 | givinostat 0.036 | barasertib 0.021

FAM122A (UniProt Q96E09)
inactive: [1] -0.01 | [2] -0.005 | [3] 0.045 | [4] -0.006 | Nexturastat A 0.107 | vemurafenib -0.017 | [5] 0.095 | [6] 0.026 | givinostat 0.064 | barasertib -0.016

FAM207A (UniProt Q9NSI2)
Sequence of UniProt Q9NSI2 (Q9NSI2 whole entry, looked up): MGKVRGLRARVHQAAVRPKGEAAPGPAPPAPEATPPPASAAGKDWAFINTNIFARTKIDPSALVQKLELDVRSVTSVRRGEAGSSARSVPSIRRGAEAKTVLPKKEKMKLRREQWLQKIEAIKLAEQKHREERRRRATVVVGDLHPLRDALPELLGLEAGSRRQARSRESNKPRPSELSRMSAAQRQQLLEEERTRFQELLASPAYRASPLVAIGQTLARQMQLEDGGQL
inactive: [1] -0.086 | [2] 0.11 | [3] -0.006 | [4] 0.024 | Nexturastat A -0.047 | vemurafenib 0.038 | [5] -0.006 | [6] 0.44 | givinostat 0.148 | barasertib -0.036

DCAF13 (UniProt Q9NV06)
inactive: [1] -0.038 | [2] 0.007 | [3] -0.123 | [4] -0.067 | Nexturastat A 0.205 | vemurafenib -0.117 | [5] -0.062 | [6] 0.089 | givinostat 0.017 | barasertib -0.084

DCP2 (UniProt Q8IU60)
inactive: [1] -0.134 | [2] -0.006 | [3] 0.016 | [4] -0.089 | Nexturastat A 0.174 | vemurafenib 0.064 | [5] 0.055
